Laboratory results reported in the supplement of paper PMC10849652.
About 8,800 targets were measured; listed, in parts, are those with a hit and a random draw of the rest. About 0.5% of all pairs of compound and target were hits.

Experiments:
Assay in all cases: log2 fold change, soluble protein after heating vs DMSO (PISA); higher = thermal stabilisation; K562 lysate, 10 uM; active = over 0.2 and 3.5 SD of the protein, either way, in both replicates (recomputed)
[1] = compound: C1=CC=C(C=C1)[C@H](COC2=CC3=C(C=C2)NC(=O)N3)NC(=O)C4=CC=CN(C4=O)CC5=CC(=C(C=C5)F)F
Method in brief: (§1)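 The values are log-two fold changes in thermal stability compared with solvent controls and come from duplicates. They were obtained by TMTpro 16plex LC-MS/MS, with channel sums equalised, on the supernatant after 21,000xg for 90 min. That supernatant came from crude K562 extract at 1 mg/mL protein treated with 10 μM compound for 30 min, heated for 3 min across 48°C-58°C, pooled and brought to 0.5% NP-40 at 4°C.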

[2] = compound: CC1=C(SC2=C1C(=N[C@H](C3=NN=C(N32)C)CC(=O)N)C4=CC=C(C=C4)Cl)C
Method in brief: as §1

[3] = compound: CC1=C2C(=CC=C1)N=C(N(C2=O)C3=CC=CC=C3C)CN4C=NC5=C(N=CN=C54)N
Method in brief: as §1

[4] = compound: Cc1sc2c(c1C)C(c1ccc(Cl)cc1)=N[C@@H](CC(=O)OC(C)(C)C)c1nnc(C)n1-2
Method in brief: as §1

[5] = compound: c1ccc([C@@H]2C[C@H]2NC2CCNCC2)cc1
Method in brief: as §1

Measured: log2 fold change

NELFA (UniProt Q9H3P2)
inactive: [1] -0.055 | [2] 0.033 | [3] -0.022 | [4] -0.037 | [5] 0.054

MSH3 (UniProt P20585)
inactive: [1] 0.018 | [2] 0.014 | [3] 0.039 | [4] -0.008 | [5] 0.04

NSA2 (UniProt O95478)
inactive: [1] 0.111 | [2] -0.135 | [3] -0.018 | [4] -0.042 | [5] 0.122

NFATC4 isoform 2 (UniProt Q14934)
inactive: [1] -0.077 | [2] 0.015 | [3] 0 | [4] -0.112 | [5] -0.197

MYH11 isoform 2 (UniProt P35749)
inactive: [1] 0.037 | [2] -0.021 | [3] 0.004 | [4] -0.065 | [5] 0.025

ORC5 (UniProt O43913)
inactive: [1] -0.037 | [2] -0.022 | [3] 0.029 | [4] 0.003 | [5] 0.021

OCRL (UniProt Q01968)
inactive: [1] 0.018 | [2] 0.056 | [3] 0.003 | [4] 0.013 | [5] -0.017

MYD88 isoform 6 (UniProt Q99836)
inactive: [1] 0.019 | [2] -0.021 | [3] 0.026 | [4] -0.008 | [5] 0.013

NT5DC2 isoform 2 (UniProt Q9H857)
inactive: [1] 0.021 | [2] -0.026 | [3] 0.009 | [4] 0.051 | [5] -0.022

OLA1 (UniProt Q9NTK5)
inactive: [1] -0.001 | [2] 0.04 | [3] 0 | [4] 0.011 | [5] 0.022

MTA3 (UniProt Q9BTC8)
inactive: [1] -0.006 | [2] -0.047 | [3] 0.002 | [4] 0.014 | [5] -0.001

NOA1 (UniProt Q8NC60)
inactive: [1] -0.087 | [2] 0.099 | [3] 0.023 | [4] -0.014 | [5] -0.07

OSBPL6 isoform 5 (UniProt Q9BZF3)
inactive: [1] 0.014 | [2] -0.023 | [3] 0.02 | [4] 0.023 | [5] -0.087

NOB1 (UniProt Q9ULX3)
Sequence of UniProt Q9ULX3 (Q9ULX3 whole entry, looked up): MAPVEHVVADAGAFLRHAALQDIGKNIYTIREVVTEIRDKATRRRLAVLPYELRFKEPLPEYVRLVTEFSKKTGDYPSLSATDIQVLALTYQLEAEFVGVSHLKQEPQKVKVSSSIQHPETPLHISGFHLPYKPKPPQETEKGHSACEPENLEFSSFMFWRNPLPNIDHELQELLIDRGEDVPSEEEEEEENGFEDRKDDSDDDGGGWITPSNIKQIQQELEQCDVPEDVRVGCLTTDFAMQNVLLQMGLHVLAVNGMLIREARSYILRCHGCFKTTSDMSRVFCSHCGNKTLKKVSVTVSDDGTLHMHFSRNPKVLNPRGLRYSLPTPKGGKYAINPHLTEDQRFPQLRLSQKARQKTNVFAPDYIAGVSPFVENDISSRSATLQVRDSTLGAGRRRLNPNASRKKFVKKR
inactive: [1] 0.004 | [2] -0.051 | [3] 0.038 | [4] -0.021 | [5] 0.13

NUP205 (UniProt Q92621)
inactive: [1] -0.042 | [2] -0.019 | [3] 0.045 | [4] 0.006 | [5] -0.001

PAK4 (UniProt O96013)
inactive: [1] -0.06 | [2] -0.03 | [3] -0.018 | [4] -0.021 | [5] -0.14

MT-ND1 (UniProt P03886)
inactive: [1] -0.057 | [2] -0.098 | [3] -0.055 | [4] -0.077 | [5] -0.039

PANK4 (UniProt Q9NVE7)
inactive: [1] -0.009 | [2] -0.025 | [3] 0.026 | [4] 0.003 | [5] -0.013

NTPCR (UniProt Q9BSD7)
Sequence of UniProt Q9BSD7 (Q9BSD7 whole entry, looked up): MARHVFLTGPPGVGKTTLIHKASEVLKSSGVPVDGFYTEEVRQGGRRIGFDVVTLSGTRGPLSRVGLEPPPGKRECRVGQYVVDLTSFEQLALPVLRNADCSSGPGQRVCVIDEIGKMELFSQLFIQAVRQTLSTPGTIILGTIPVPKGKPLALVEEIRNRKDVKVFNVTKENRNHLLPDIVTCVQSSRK
inactive: [1] -0.015 | [2] 0.067 | [3] -0.015 | [4] 0.034 | [5] 0.029

NOSTRIN (UniProt Q8IVI9)
Sequence of UniProt Q8IVI9 (Q8IVI9 whole entry, looked up): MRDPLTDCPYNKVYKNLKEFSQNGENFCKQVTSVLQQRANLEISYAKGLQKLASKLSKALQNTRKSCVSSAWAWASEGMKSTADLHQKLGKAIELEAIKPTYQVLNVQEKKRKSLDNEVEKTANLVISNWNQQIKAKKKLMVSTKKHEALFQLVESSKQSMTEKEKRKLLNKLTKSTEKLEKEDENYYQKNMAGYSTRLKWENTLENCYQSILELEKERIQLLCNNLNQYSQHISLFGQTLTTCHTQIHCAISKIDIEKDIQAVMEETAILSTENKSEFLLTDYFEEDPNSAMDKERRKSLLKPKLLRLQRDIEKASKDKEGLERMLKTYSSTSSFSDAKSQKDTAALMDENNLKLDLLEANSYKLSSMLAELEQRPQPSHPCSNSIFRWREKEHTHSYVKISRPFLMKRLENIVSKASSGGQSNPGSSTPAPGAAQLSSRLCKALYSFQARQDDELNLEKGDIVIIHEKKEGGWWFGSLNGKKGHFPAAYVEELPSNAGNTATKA
inactive: [1] -0.061 | [2] 0.039 | [3] 0.017 | [4] -0.092 | [5] 0.017

NGLY1 (UniProt Q96IV0)
inactive: [1] -0.011 | [2] 0.002 | [3] 0.016 | [4] -0.018 | [5] -0.07

MTHFD1, A0A384N5Y3
inactive: [1] -0.003 | [2] -0.002 | [3] 0.015 | [4] 0.018 | [5] 0.071

OSBP (UniProt P22059)
inactive: [1] 0.007 | [2] 0.048 | [3] 0.036 | [4] -0.009 | [5] 0.039

MRPL51 (UniProt Q4U2R6)
inactive: [1] -0.001 | [2] -0.053 | [3] 0.043 | [4] 0.066 | [5] -0.109

NCK1 (UniProt P16333)
inactive: [1] 0.018 | [2] 0 | [3] 0.022 | [4] 0.003 | [5] 0.049

NUP188 (UniProt Q5SRE5)
inactive: [1] -0.044 | [2] -0.009 | [3] 0 | [4] -0.001 | [5] 0.016

MVB12A (UniProt Q96EY5)
inactive: [1] 0.006 | [2] 0.032 | [3] 0.017 | [4] 0.032 | [5] 0.059

NBN (UniProt O60934)
Sequence of UniProt O60934 (O60934 whole entry, looked up): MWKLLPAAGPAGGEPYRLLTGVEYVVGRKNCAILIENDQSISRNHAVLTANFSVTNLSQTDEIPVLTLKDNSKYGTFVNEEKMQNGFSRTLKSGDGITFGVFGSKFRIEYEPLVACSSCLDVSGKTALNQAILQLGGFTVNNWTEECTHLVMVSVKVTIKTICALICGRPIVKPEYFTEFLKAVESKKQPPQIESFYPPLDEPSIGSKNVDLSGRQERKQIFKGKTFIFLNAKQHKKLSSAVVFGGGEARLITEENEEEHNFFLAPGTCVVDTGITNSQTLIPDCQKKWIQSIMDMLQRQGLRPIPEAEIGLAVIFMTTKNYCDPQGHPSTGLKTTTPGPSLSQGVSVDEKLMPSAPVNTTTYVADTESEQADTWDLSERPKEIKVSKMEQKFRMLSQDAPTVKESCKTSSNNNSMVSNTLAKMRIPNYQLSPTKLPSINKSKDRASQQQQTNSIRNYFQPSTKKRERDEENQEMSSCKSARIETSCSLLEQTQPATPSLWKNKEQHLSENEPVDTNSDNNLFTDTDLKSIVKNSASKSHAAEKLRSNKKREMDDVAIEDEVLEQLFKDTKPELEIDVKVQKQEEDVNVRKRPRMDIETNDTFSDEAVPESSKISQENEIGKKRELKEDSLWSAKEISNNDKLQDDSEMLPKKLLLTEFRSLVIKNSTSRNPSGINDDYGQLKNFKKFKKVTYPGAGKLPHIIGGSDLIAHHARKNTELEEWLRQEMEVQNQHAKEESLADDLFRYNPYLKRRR
inactive: [1] 0.074 | [2] 0.046 | [3] 0.003 | [4] -0.011 | [5] 0.059

OPA1 isoform 2 (UniProt O60313)
inactive: [1] -0.048 | [2] 0.021 | [3] 0.038 | [4] 0.005 | [5] 0.084

OTUD7B (UniProt Q6GQQ9)
inactive: [1] -0.004 | [2] 0 | [3] -0.001 | [4] -0.02 | [5] 0.035

NOC2L (UniProt Q9Y3T9)
inactive: [1] 0.004 | [2] -0.019 | [3] 0.009 | [5] -0.012
active: [4] 0.324

MYOM1 (UniProt P52179)
Sequence of UniProt P52179 (P52179 whole entry, looked up): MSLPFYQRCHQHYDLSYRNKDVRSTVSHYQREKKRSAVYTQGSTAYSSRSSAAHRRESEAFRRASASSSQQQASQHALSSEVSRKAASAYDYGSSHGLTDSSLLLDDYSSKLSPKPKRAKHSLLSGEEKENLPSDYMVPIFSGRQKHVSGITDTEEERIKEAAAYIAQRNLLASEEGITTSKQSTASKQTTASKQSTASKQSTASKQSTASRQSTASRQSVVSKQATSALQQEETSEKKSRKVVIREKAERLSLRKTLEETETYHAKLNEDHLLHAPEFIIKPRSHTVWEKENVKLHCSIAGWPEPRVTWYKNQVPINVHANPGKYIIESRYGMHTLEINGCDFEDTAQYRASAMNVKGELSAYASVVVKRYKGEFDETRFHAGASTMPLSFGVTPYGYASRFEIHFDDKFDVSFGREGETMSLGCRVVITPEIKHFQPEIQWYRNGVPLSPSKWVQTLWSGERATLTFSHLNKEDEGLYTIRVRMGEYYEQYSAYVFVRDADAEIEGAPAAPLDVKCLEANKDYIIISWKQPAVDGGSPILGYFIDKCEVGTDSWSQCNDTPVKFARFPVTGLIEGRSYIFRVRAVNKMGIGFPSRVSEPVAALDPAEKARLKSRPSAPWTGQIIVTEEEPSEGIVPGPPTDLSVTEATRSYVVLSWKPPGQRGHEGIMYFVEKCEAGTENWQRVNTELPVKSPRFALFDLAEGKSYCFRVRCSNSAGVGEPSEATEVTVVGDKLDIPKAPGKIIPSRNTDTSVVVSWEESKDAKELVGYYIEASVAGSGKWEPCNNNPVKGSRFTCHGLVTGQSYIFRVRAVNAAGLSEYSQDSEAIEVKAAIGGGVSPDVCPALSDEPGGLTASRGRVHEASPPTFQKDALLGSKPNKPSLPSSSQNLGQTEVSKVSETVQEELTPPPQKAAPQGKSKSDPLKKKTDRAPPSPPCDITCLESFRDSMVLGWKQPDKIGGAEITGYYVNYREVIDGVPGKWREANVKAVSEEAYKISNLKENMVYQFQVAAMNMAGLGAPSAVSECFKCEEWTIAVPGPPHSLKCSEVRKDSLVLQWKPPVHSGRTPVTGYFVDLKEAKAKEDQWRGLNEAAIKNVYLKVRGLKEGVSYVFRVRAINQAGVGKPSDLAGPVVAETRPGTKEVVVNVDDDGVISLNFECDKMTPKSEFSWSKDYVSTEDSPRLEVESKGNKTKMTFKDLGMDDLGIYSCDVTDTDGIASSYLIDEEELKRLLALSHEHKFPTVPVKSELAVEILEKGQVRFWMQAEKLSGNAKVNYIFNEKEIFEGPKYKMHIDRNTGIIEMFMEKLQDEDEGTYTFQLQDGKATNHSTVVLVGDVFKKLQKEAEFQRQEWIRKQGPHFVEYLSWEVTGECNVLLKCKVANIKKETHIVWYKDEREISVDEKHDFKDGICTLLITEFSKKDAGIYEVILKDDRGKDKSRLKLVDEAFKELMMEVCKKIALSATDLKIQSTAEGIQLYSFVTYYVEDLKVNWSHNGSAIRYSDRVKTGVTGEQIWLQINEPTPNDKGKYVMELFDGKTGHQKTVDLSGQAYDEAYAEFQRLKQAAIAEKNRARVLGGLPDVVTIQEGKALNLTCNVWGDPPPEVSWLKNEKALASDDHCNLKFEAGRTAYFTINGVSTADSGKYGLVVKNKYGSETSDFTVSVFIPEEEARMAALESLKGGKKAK
inactive: [1] -0.012 | [2] 0.088 | [3] -0.111 | [4] -0.135 | [5] -0.079

MSH2 (UniProt P43246)
inactive: [1] 0.018 | [2] -0.006 | [3] 0.028 | [4] 0.001 | [5] 0.065

NDUFS1 isoform 2 (UniProt P28331)
Sequence of UniProt P28331 (P28331 whole entry, looked up): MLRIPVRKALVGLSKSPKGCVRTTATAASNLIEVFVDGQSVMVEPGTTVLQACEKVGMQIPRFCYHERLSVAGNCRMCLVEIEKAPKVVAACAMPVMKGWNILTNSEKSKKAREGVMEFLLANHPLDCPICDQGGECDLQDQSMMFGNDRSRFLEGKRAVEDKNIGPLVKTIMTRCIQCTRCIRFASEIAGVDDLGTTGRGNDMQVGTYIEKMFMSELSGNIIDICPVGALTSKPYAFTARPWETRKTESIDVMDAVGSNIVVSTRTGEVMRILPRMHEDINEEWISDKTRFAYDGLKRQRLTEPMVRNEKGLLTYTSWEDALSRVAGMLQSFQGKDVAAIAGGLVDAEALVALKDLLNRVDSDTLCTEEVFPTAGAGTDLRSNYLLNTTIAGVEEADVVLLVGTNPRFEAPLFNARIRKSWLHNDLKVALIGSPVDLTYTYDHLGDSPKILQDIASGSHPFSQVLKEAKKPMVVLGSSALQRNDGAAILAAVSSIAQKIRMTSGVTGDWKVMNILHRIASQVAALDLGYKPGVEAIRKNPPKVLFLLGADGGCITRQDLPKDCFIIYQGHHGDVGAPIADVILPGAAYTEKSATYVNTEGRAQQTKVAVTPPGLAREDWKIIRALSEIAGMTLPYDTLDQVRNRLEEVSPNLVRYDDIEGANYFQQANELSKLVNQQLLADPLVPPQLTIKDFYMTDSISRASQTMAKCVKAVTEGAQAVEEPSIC
inactive: [1] 0.009 | [2] -0.003 | [3] 0.022 | [4] 0.013 | [5] 0.035

OGFOD2 (UniProt Q6N063)
inactive: [1] -0.079 | [2] 0.049 | [3] -0.07 | [4] 0.033 | [5] 0.076

NMT1 (UniProt P30419)
Sequence of UniProt P30419 (P30419 whole entry, looked up): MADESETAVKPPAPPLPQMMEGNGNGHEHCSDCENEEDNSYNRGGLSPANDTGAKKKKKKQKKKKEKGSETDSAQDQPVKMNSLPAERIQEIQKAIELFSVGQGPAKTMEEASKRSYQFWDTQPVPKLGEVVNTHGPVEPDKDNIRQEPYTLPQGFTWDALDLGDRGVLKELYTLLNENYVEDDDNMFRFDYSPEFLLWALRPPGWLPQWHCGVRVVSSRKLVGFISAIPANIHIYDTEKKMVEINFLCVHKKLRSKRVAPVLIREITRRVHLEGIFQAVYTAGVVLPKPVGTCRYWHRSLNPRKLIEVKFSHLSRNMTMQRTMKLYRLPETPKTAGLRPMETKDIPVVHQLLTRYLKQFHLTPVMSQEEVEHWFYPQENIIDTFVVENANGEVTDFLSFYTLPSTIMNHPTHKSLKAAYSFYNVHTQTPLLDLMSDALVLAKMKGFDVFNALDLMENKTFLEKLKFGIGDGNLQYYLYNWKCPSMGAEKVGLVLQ
inactive: [1] 0.004 | [2] 0.002 | [3] -0.002 | [4] 0.011 | [5] 0.004

PAFAH1B3 (UniProt Q15102)
inactive: [1] 0 | [2] 0.042 | [3] 0.045 | [4] 0.047 | [5] 0.014

OGFR (UniProt Q9NZT2)
inactive: [1] -0.016 | [2] 0.001 | [3] 0.012 | [4] -0.038 | [5] 0.088

NAP1L5 (UniProt Q96NT1)
inactive: [1] 0.082 | [2] -0.023 | [3] -0.028 | [4] -0.082 | [5] 0.304

PBK (UniProt Q96KB5)
inactive: [1] -0.002 | [2] 0.006 | [3] 0.006 | [4] 0.023 | [5] 0.029

N6AMT1 (UniProt Q9Y5N5)
Sequence of UniProt Q9Y5N5 (Q9Y5N5 whole entry, looked up, one chain of several): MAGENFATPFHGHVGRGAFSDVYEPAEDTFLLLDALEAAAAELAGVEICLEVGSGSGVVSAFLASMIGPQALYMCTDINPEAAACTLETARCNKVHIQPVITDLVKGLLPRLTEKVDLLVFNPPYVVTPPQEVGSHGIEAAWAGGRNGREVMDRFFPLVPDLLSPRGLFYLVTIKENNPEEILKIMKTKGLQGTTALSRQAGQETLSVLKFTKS
inactive: [1] -0.046 | [2] -0.086 | [3] -0.046 | [4] -0.011 | [5] 0.052
